# Source: PubChem BioAssay AID493169 (National Center for Advancing Translational Sciences (NCATS), 2011)
# Records with an inconclusive call do not appear. Unmarked numbers belong to inactive results. Activity calls are given as the source filed them. Calls come from the whole dose curve; as a rule, active = well fitted inhibition curve with a large enough effect; inconclusive = small, poorly fitted or top-dose-only effect; inactive = flat fitted curve, though single readings scatter.
# Assay: CHOP2 Reporter Counterscreen Assay for Inhibitors of Ubiquitin-specific Protease USP2a;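 note: activated enterokinase alone at 50 pM in a cell-free format rather than USP2a or CHOP2; nearly all actives have a fitted effect of over 55% in size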
# Details: purified enterokinase, fluorogenic substrate, 485/531 nm; series mostly up to 38.3 µM; activity change, negative = inhibition: at the top concentration
# In short: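 Fluorescence (485/531 nm) read 10 min after adding 25nM reporter substrate to 50 pM activated EK preincubated 30 min RT with compound; Tris pH 8.0/CaCl2/CHAPS buffer. Data normalized to buffer-alone inhibition; concentration-response curves fitted.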
# % is set by controls: 0 for no effect and ±100 for the full control effect; potency is the fitted concentration of half-maximal effect.
SMILES,"activity change, negative = inhibition [%]",Potency
CS(=O)(=O)c1ccc(C(=O)Nc2nc(-c3ccco3)c(-c3ccco3)s2)cc1,-26.3,
O=C(OCc1ccccc1)C1CCCN1C(=O)c1cccs1 (configuration not stated),8.05,
COCCn1c(CN(Cc2ccccc2)Cc2ccccc2)nc2c1c(=O)n(C)c(=O)n2C,3.98,
CCOc1ccc2nc(NC(=O)Nc3ccccc3)sc2c1,-4.34,
CNc1cccccc1=S,-3.13,
COc1ccc(-c2cc(C(F)(F)F)nc(S(C)(=O)=O)n2)cc1,-3.17,
COC(=O)c1cc2sc(Cl)cc2n1Cc1nc(-c2ccccc2)oc1C,0.214,
O=C(CSc1nc2ccccc2[nH]1)Nc1ccc2c(c1)OCCO2,-0.689,
Cc1ccc(NC(=O)CSc2nc(O)cc(=O)n2-c2ccc(C)cc2)cc1,-0.867,
O=C(CC(C(=O)O)C1CCCO1)NCCc1ccc2c(c1)OCO2 (configuration not stated),-1.81,
CCOC(=O)N1CCN(CC(=O)n2c(C)c(C)c3ccccc32)CC1,-16.2,
Cc1ccc(/C=C2/SC(=S)N(c3ccc(S(=O)(=O)Nc4nccs4)cc3)C2=O)cc1,,12.6 µM (active)
O=C(NCCOC(=O)c1ccccc1C(=O)OCCNC(=O)c1cccnc1)c1cccnc1,-0.228,
C=CC[C@H](CC(=O)N[C@H](CO)Cc1ccccc1)C(=O)N[C@H](COC(=O)[C@@H](CC=C)CC(=O)OC(C)(C)C)Cc1c[nH]c2ccccc12,-3.18,
CC(C)(C)NC(=O)CSc1nc(O)cc(=O)n1-c1ccccc1F,7.8,
Cc1ccc(C(=O)CSc2nnc(CNc3nc(-c4ccccc4)cs3)n2C)cc1,-7.24,
O=C(O)C1CCN1C1CCCCC1 (configuration not stated),-1.7,
